Records with an inconclusive call do not appear. Active and inactive are the calls of the source. Unless noted, calls come from the whole dose curve; as a rule, active = well fitted curve in the direction sought with a large enough effect; inconclusive = small, poorly fitted or top-dose-only effect, or another doubt; inactive = no such curve, though single readings can be large; an effect the other way counts as inactive or inconclusive.
Tests used:
[1] = qHTS for Inhibitors of Plasmodium falciparum (DD2) proliferation (AID 504314);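 note: parasite DNA measured by SYBR Green fluorescence after red cell lysis; plate controls were DMSO vehicle for no effect and artemisinin wells for full effect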
How it was run: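 Fluorescence read-out (ex 485/em 535 nm) of SYBR Green-stained parasite DNA quantifies intraerythrocytic growth. Cultures at 0.3% parasitemia and 2.5% hematocrit were treated for 72 h; data normalized to DMSO and 0.29 uM artemisinin wells.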

[2] = qHTS for Inhibitors of Plasmodium falciparum (GB4) proliferation (AID 504315);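 note: 0% = DMSO vehicle and -100% = 0.29 µM artemisinin control; nearly all actives have a fitted effect of over 50% in size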
How it was run: (§1)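 Erythrocytes infected with P. falciparum line (0.3% parasitemia, 2.5% hematocrit final) incubated with compounds 72 h at 37 °C, 5% CO2; SYBR Green lysis buffer added, fluorescence read next day. Normalized to 0.29 uM artemisinin and DMSO.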

[3] = qHTS for Inhibitors of Plasmodium falciparum (7G8) proliferation (AID 504316);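 note: series mostly up to about 6.7 µM; 0% = DMSO vehicle and -100% = 0.29 µM artemisinin full kill; nearly all actives have a fitted effect of over 65% in size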
How it was run: as §1

[4] = qHTS for Inhibitors of Plasmodium falciparum (HB3) proliferation (AID 504318);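 note: 0% = DMSO vehicle and -100% = artemisinin control; nearly all actives have a fitted effect of over 60% in size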
How it was run: as §1

[5] = qHTS for Inhibitors of Plasmodium falciparum (CP250) proliferation (AID 504320);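 note: plate controls were DMSO vehicle for no effect and 0.29 µM artemisinin control for full effect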
How it was run: as §1

[6] = biological target: Atrial natriuretic peptide receptor 1 (Homo sapiens) (UniProt P16066); test: Natriuretic polypeptide receptor (hNpr1) antagonism - Pilot CMLD screen (AID 1347052; calls by dose curve;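 note: HEK293 cells with hNpr1 stimulated by hNppA peptide at 0.1 nM; cGMP level read as GloSensor luciferase luminescence after agonist stimulation; series mostly up to about 9.2 µM; % is set by controls: 0 for no effect and ±100 for the full control effect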)
Chain of Atrial natriuretic peptide receptor 1 (Homo sapiens) (P16066 whole entry, looked up): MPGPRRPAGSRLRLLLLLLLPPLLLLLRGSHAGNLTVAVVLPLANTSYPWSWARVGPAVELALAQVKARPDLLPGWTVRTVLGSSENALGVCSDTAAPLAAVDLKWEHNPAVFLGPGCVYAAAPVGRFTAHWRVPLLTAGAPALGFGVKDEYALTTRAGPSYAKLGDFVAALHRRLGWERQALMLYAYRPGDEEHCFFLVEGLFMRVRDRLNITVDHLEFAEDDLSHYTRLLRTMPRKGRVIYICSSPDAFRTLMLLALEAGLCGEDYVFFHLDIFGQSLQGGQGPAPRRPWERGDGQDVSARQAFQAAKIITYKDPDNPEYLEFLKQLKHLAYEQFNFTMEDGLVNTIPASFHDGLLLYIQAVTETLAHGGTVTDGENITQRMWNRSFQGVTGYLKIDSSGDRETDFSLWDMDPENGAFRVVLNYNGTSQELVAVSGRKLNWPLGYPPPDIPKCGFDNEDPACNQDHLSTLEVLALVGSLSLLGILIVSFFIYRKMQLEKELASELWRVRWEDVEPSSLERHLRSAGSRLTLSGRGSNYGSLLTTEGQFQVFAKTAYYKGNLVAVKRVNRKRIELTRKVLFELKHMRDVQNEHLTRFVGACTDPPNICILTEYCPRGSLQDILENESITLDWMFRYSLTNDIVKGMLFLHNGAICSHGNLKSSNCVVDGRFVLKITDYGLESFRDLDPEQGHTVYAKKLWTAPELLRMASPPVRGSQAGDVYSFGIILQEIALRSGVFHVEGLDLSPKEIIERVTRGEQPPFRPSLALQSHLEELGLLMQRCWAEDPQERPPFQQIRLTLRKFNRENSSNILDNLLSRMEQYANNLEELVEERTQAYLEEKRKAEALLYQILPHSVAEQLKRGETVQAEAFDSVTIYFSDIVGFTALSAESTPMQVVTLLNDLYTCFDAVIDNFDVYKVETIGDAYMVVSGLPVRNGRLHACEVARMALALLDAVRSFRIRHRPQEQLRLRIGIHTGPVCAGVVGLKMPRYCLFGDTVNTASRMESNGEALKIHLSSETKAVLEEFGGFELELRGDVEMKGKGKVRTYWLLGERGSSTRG

COc1ccc2c(c1)O[C@@H](c1ccc3c(c1)OCO3)[C@H](OC(=O)Nc1ccc(OC(F)F)cc1)C2=O
inactive: Potency [1] | Potency [2] | Potency [3] | Potency [4] | Potency [5] | Potency [6]

C#CC1(O)C(OC)=CC2C(=O)C1C(c1ccccc1)C2C (stereo not drawn)
inactive: Potency [1] | Potency [2] | Potency [3] | Potency [4] | Potency [5] | Potency [6]

Cc1ccc([S+](=O)([O-])N[C@@H]2COC(=O)CC=C[C@H](C)COC(=O)N[C@@H](C)C(=O)CC=C[C@H]2C)cc1
inactive: Potency [1] | Potency [2] | Potency [3] | Potency [4] | Potency [5] | Potency [6]

C=CCOC(=O)C(C(C)=O)[C@@H](NC(=O)OC)c1ccc(Cl)cc1 (stereo partly drawn)
inactive: Potency [1] | Potency [2] | Potency [3] | Potency [4] | Potency [5] | Potency [6]

COC(=O)C1(C(=O)OC)Cc2conc2[C@@H]1c1ccccc1
inactive: Potency [1] | Potency [2] | Potency [3] | Potency [4] | Potency [5] | Potency [6]

CC(C)=CCN1C(=O)C2(CC(C)=C[C@@H](C)O2)c2c(Br)cccc21 (stereo partly drawn)
inactive: Potency [1] | Potency [2] | Potency [3] | Potency [4] | Potency [5] | Potency [6]

COCC=CC1=CC2=CC(=O)C(C)(OC(=O)c3cnc4ccccc4n3)C(=O)C2=CN1C1CC1 (stereo not drawn)
inactive: Potency [1] | Potency [2] | Potency [3] | Potency [4] | Potency [5] | Potency [6]

OC[C@@H](O)[C@@H](O)CCc1ccccc1
inactive: Potency [1] | Potency [2] | Potency [3] | Potency [4] | Potency [5] | Potency [6]

C[C@@H]1CC2=CCCC2[C@]2(O1)C(=O)Nc1cccc(Br)c12 (stereo partly drawn)
inactive: Potency [1] | Potency [2] | Potency [3] | Potency [4] | Potency [5] | Potency [6]

COCCN1C(=O)N[C@@H](c2cccc(C(F)(F)F)c2)[C@H](C(C)=O)[C@H]1C
inactive: Potency [1] | Potency [2] | Potency [3] | Potency [4] | Potency [5] | Potency [6]

C=CCC(Nc1ccc(OC)cc1)C(=O)OCC (stereo not drawn)
inactive: Potency [1] | Potency [2] | Potency [3] | Potency [4] | Potency [5] | Potency [6]

C=C[C@@]1(C)CCC=C2C(=O)CCC[C@H]21
inactive: Potency [1] | Potency [2] | Potency [3] | Potency [4] | Potency [5] | Potency [6]

COC(=O)N[C@@H](c1cccc(F)c1)[C@]1(C(=O)OC)CCCC1=O
inactive: Potency [1] | Potency [2] | Potency [3] | Potency [4] | Potency [5] | Potency [6]

CCN1C(=NCc2ccco2)N[C@@H](CCc2ccccc2)[C@H](C(=O)OC)[C@H]1C
inactive: Potency [1] | Potency [2] | Potency [3] | Potency [4] | Potency [5] | Potency [6]

C=CC[C@@H]1C=C[C@H](ON=C[C@@H](N[S+](=O)([O-])c2ccc(C)cc2)[C@H](C)C=CCC(=O)OC)[C@H](CO)O1
inactive: Potency [1] | Potency [2] | Potency [3] | Potency [4] | Potency [5] | Potency [6]

COCCN1C(=O)N[C@@H](CCc2ccccc2)[C@@H](C(=O)OC)[C@H]1C
inactive: Potency [1] | Potency [2] | Potency [3] | Potency [4] | Potency [5] | Potency [6]

COc1ccc(COC(=O)NN=C2C[C@@H](O)[C@@H](O)[C@@H]3[C@H]4C(=O)N(C5CCCCC5)C(=O)[C@@H]4CC[C@H]23)cc1
inactive: Potency [1] | Potency [2] | Potency [3] | Potency [4] | Potency [5] | Potency [6]

CCCCC1=CC2=C(c3ccco3)C(=O)C(C)(OC(=O)c3ccc(OC)cc3)C(=O)C2=CN1Cc1ccc(OC)cc1 (stereo not drawn)
inactive: activity, negative = inhibition [1] 1.26% [at 1.12 µM] | Potency [2] | Potency [3] | Potency [4] | Potency [5] | Potency [6]

COc1ccc(-c2nc(-c3ccccc3)oc2NC(C)c2ccccc2)cc1 (stereo not drawn)
inactive: Potency [1] | Potency [2] | Potency [3] | Potency [4] | Potency [5] | Potency [6]

C[C@@H]1C[C@H]2CC(=O)N3[C@H](CC(=O)N2[C@H]1c1ccccc1)C[C@@H](C)[C@@H]3c1ccccc1
inactive: Potency [1] | Potency [2] | Potency [3] | Potency [4] | Potency [5] | Potency [6]

CC(=CCO)CCO
inactive: Potency [1] | Potency [2] | Potency [3] | Potency [4] | Potency [5] | Potency [6]

COC(=O)[C@H]1O[C@@H](c2c(OC)c(OC)c(C)c(OC)c2OC)[C@H](C)[C@@H](O)[C@@H]1C
inactive: Potency [1] | Potency [2] | Potency [3] | Potency [4] | Potency [5] | Potency [6]

COc1ccc(OC)c(-c2ccccc2C=NNS(=O)(=O)c2ccc(C)cc2)c1
inactive: Potency [1] | Potency [2] | Potency [3] | Potency [4] | Potency [5] | Potency [6]

COC1=C[C@H](C(=O)NCc2ccc(OC)cc2)C(C)C(c2ccccc2)CC1=O (stereo partly drawn)
inactive: Potency [1] | Potency [2] | Potency [3] | Potency [4] | Potency [5] | Potency [6]

COC(=O)CC=C[C@@H](C)[C@@H](C=NO[C@H](C)c1cn([C@H](CO)Cc2ccccc2)nn1)NS(=O)(=O)c1ccc(C)cc1
inactive: Potency [1] | Potency [2] | Potency [3] | Potency [4] | Potency [5] | Potency [6]

COCCN1C(=O)N[C@@H](c2cccc(C(F)(F)F)c2)[C@H](C(=O)OC)[C@H]1C
inactive: Potency [1] | Potency [2] | Potency [3] | Potency [4] | Potency [5] | Potency [6]

COC(=O)C1(C(=O)OC)CC=CCc2ccccc2[C@H]1C[N+](=O)[O-]
inactive: Potency [1] | Potency [2] | Potency [3] | Potency [4] | Potency [5] | Potency [6]

CC(C)(C)OC(=O)NCCCC1=CC2=CC(=O)C(C)(O)C(=O)C2=CO1 (stereo not drawn)
inactive: Potency [1] | Potency [2] | Potency [3] | Potency [4] | Potency [5] | Potency [6]

CCOC(=O)C1=CN(CCNC(=O)OC(C)(C)C)C(=O)NC1c1ccccc1 (stereo not drawn)
inactive: Potency [1] | Potency [2] | Potency [3] | Potency [4] | Potency [5] | Potency [6]

CCOC(=O)NN=C1C[C@@H](O)[C@@H](O)[C@@H]2[C@H]3C(=O)N([C@@H](C)c4ccccc4)C(=O)[C@@H]3CC[C@H]12
inactive: Potency [1] | Potency [2] | Potency [3] | Potency [4] | Potency [5] | Potency [6]

CCCCCCCc1cc2ccccc2c2c(C(C)=O)c(-c3ccccc3)c(C(=O)OC)n12
inactive: Potency [1] | Potency [2] | Potency [3] | Potency [4] | Potency [5] | Potency [6]

C#CCN1C(=O)CC[C@@]23C1=NC(C(=O)OC)=C(C(=O)OC)[C@@H]2N(Cc1ccccc1)c1ccccc13
inactive: Potency [1] | Potency [2] | Potency [3] | Potency [4] | Potency [5] | Potency [6]

O[C@@H]1CO[C@@H](C=Cc2ccccc2)[C@H]1OCc1cccc(Br)c1
inactive: Potency [1] | Potency [2] | Potency [3] | Potency [4] | Potency [5] | Potency [6]

CCOC(=O)CN1C(=O)N[C@@H](CCc2ccccc2)[C@H](C(=O)OC)[C@H]1C
inactive: Potency [1] | Potency [2] | Potency [3] | Potency [4] | Potency [5] | Potency [6]

Cc1cc(C)cc(CO[C@H]2C=C[C@@H](c3ccccc3)O[C@H]2CO)c1
inactive: Potency [1] | Potency [2] | Potency [3] | Potency [4] | Potency [5] | Potency [6]

C=C(C)C(O)C=CC=Cc1ccccc1 (stereo not drawn)
inactive: Potency [1] | Potency [2] | Potency [3] | Potency [4] | Potency [5] | Potency [6]

CN1c2ccccc2[C@@]2(O)C(=O)[C@@]1(C)[C@@H]1CCC=C[C@H]12
inactive: Potency [1] | Potency [2] | Potency [3] | Potency [4] | Potency [5] | Potency [6]

COC(=O)C1=C(C(=O)OC)[C@@H]2N(C)c3ccccc3[C@@]23C[C@@H](C(=O)OC)N(C(=O)NC(C)(C)C)C3=N1
inactive: Potency [1] | Potency [2] | Potency [3] | Potency [4] | Potency [5] | Potency [6]

CC(=O)N1C(=O)NC(C)=C(C#N)C1c1ccccc1 (stereo not drawn)
inactive: Potency [1] | Potency [2] | Potency [3] | Potency [4] | Potency [5] | Potency [6]

CC(=O)[C@H]1[C@H](CCc2ccccc2)NC(=O)N(Cc2ccccc2)[C@@H]1C
inactive: Potency [1] | Potency [2] | Potency [3] | Potency [4] | Potency [5] | Potency [6]

COC[C@@H](O)[C@H]1OCc2cccc(OC)c2[C@H]1C=Cc1ccccc1
inactive: Potency [1] | Potency [2] | Potency [3] | Potency [4] | Potency [5] | Potency [6]

C=CCOC(=O)N[C@@H](c1cccs1)C(C(C)=O)C(C)=O
inactive: Potency [1] | Potency [2] | Potency [3] | Potency [4] | Potency [5] | Potency [6]

CCCCC1=CC2=C(c3ccco3)C(=O)C(C)(OC(=O)c3ccc(OC)cc3)C(=O)C2=CN1CCCN(CC)CC (stereo not drawn)
inactive: Potency [1] | Potency [2] | Potency [3] | Potency [4] | Potency [5] | Potency [6]

O=C1[C@H]2[C@@H]3[C@@H](O)[C@H](O)CC(=NOCc4ccccc4)[C@@H]3CC[C@H]2C(=O)N1C[C@@H]1CCCO1
inactive: Potency [1] | Potency [2] | Potency [3] | Potency [4] | Potency [5] | Potency [6]

CC(C)[C@@H](OCc1ccccc1)[C@H](C)C=NOC[C@@H](O)[C@H]1O[C@@H]2OC(C)(C)O[C@H]2[C@@H]1O
inactive: Potency [1] | Potency [2] | Potency [3] | Potency [4] | Potency [5] | Potency [6]

CC(=O)OC[C@H]1O[C@H](CC=NOC[C@@H](O)COCc2ccco2)C=C[C@H]1OC(C)=O
inactive: Potency [1] | Potency [2] | Potency [3] | Potency [4] | Potency [5] | Potency [6]

CCOC(=O)C1=CN(CCc2cn(Cc3ccccc3)nn2)C(=O)NC1c1ccccc1 (stereo not drawn)
inactive: Potency [1] | Potency [2] | Potency [3] | Potency [4] | Potency [5] | Potency [6]

COC(=O)N1C(C2CC2)=Cc2ccccc2C1CC(C)=O (stereo not drawn)
inactive: activity, negative = inhibition [1] -2.33% [at 1.12 µM] | Potency [2] | Potency [3] | Potency [4] | Potency [5] | Potency [6]

CC(=O)C1=C(C)N(Cc2ccccc2)C(=O)NC1c1cccs1 (stereo not drawn)
inactive: Potency [1] | Potency [2] | Potency [3] | Potency [4] | Potency [5] | Potency [6]

O=C1OC2(CCCCC2)CC2=C1[C@H]1O[C@](c3ccsc3)(Cc3c1ccc1ccccc31)O2
inactive: Potency [1] | Potency [2] | Potency [3] | Potency [4] | Potency [5] | Potency [6]

CCCC[C@]12Cc3c(ccc4ccccc34)[C@H](O1)c1c(cc(C)oc1=O)O2
inactive: Potency [1] | Potency [2] | Potency [3] | Potency [4] | Potency [5] | Potency [6]

COCCN1C=C2C(=O)C(C)(OC(=O)C3CCCC3)C(=O)C(c3ccccc3)=C2C=C1CCCC(=O)OC (stereo not drawn)
inactive: Potency [1] | Potency [2] | Potency [3] | Potency [4] | Potency [5] | Potency [6]

CCN1C(=NCCCCO)NC(c2cccc(C(F)(F)F)c2)C(C(=O)OC)=C1C (stereo not drawn)
inactive: Potency [1] | Potency [2] | Potency [3] | Potency [4] | Potency [5] | Potency [6]

From PubChem BioAssay (NCATS)
